A selection: hits, their analogues and other compounds. The true share with any hit is near 2.2%.
FBPA Giardia inh: blocks Giardia fructose-bisphosphate aldolase activity; purified Giardia FBPA; Potency, µM (titrated, usually from 59.6 µM), without a hit: at the highest dose activity, negative = inhibition, hits mostly inhibitors; 0.71% of 290,000 active; AID 2451; active = well fitted inhibition curve with a large enough effect; inconclusive = small, poorly fitted or top-dose-only effect, or effect the other way; note: nearly all actives have a fitted effect of over 55% in size
Target sequence (A8B2U2 whole entry, looked up): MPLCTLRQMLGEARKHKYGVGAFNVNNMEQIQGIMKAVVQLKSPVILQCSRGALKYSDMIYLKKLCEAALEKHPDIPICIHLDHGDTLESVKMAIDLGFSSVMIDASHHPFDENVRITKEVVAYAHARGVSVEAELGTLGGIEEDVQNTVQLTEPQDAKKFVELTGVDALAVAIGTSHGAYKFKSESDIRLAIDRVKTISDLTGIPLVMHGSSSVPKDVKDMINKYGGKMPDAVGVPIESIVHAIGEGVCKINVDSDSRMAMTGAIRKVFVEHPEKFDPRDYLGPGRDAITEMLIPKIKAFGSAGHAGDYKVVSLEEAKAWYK
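Giardia FBPA (40 nM reagent) was preincubated 10 min at RT with compound (up to 57.5 uM final), then substrate plus GAPDH/TPI/NAD/arsenate coupling system with diaphorase/resazurin was added; resorufin fluorescence (525/598 nm) was read after 20 min.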
VACV Venus inh: inhibitors of vaccinia virus (Venus reporter); Vaccinia virus Venus reporter expression, fluorescence; Potency, µM (top dose mostly 36.5 µM), for the others: top-dose activity change, negative = inhibition, hits mostly inhibitors; 0.46% of 330,000 active; AID 720580; calls by dose curve; tested in A549 cells; note: nearly all actives have a fitted effect of over 30% in size
Vaccinia mCherry: inhibitors of vaccinia virus infection (mCherry reporter signal). Vaccinia virus mCherry reporter infection, fluorescence. Potency, µM (doses to about 36.5 µM), for the others: top-dose activity change, negative = inhibition, actives largely listed as inhibitors. 0.63% of 310,000 active; calls by dose curve; tested in A549 cells; note: nearly all actives have a fitted effect of over 35% in size
FMDV inh: blocks foot and mouth disease virus; FMDV antiviral cell-based qHTS; Potency, µM (highest dose often 57.9 µM), for inactives: top-dose activity change, negative = inhibition, most hits filed as inhibitors; 1.2% of 410,000 active; AID 1159524; calls by dose curve; tested in HEK293T cells; note: read-out not given here; nearly all actives have a fitted effect of over 45% in size
The depositor's hits bear a star; i = inactive; u = inconclusive; x = not tested or not shown; ! = not confirmed by another sample; [ ] = dose if it differs, or a comment. % is set by controls: 0 for no effect and ±100 for the full control effect; potency is the fitted concentration of half-maximal effect.

SMILES | FBPA Giardia inh | VACV Venus inh | Vaccinia mCherry | FMDV inh
c1ccc(C2=NNC(=NCc3ccc4c(c3)OCO4)SC2)cc1 | 5.6% | -7.5% | -10.0% | 15.3%
Cc1ccc(/C=N/NC(=O)Cc2ccc(Cl)cc2)c(O)c1 | 3.0% | u | 22.4µM* | 31.6%
O=C1/C(=C/c2cccnc2)CC/C1=C\c1cccnc1 | 0.6% | -10.3% | -4.8% | 28.2µM*
Cc1ccc(C)c(S(=O)(=O)N2CCN(C(=O)Cc3ccsc3)CC2)c1 | 0.8% | -18.8% | -8.7% | 4.47µM*
Cc1cc(NO)c(C(C)C)cc1N=O | 7.9% | -22.1% | u | 22.4µM*
CC(=O)Nc1ccc(SCCN2CCN(CC(C)C)CCC2=O)cc1 | 1.3% | x | x | x
Nc1cnccn1 | x | -3.8% | -7.4% | x
CN(CC1CCCO1)S(=O)(=O)c1ccc(C(=O)Nc2nc(-c3ccccn3)cs2)cc1 (configuration not stated) | -7.2% | u | u | 28.2µM*
COc1ccccc1C(=O)N[C@@H]1c2ccccc2C2(CCN(C(=O)c3ccnn3C)CC2)[C@H]1OC | x | 7.0% | -12.4% | 10.4%
CC(C)=CCC/C(C)=C/CC/C(C)=C/CC/C(C)=C/CC1=C(C)C(=O)c2ccccc2C1=O | u | -10.7% | -12.6% | u
Cc1cc(C(=O)NCC2CCC3(CCN(Cc4ccccc4C)CC3)O2)n(C)n1 (configuration not stated) | x | -11.4% | -4.2% | -11.1%
COc1cc(C2Nc3ccccc3-c3nnc(SCc4ccc(C)cc4)nc3O2)cc(OC)c1O (configuration not stated) | x | -0.1% | 0.0% | 22.4µM*
O=S(=O)(c1ccc(F)cc1F)N1CCN(c2nc(-c3cccs3)nc3ccccc23)CC1 | x | u | -15.3% | x
O=C(Nc1nc(-c2ccc(F)c(F)c2)cs1)c1ccc(OCC2CCCO2)cc1 (configuration not stated) | 16.6% | -19.2% | -24.3% | 2µM*
C/C(=N\Nc1ccc(Cl)c(C(=O)O)c1)c1ccc2c(c1)OCO2 | -21.1% | -12.1% | 0.0% | 77.0%
C=CC(=O)Nc1cccc(Oc2ccnc3[nH]ccc23)c1 | x | 5.62µM* | u | -14.1%
O=C1N[C@@H](Cc2ccccc2)C(=O)N2CCC[C@@H]12 | 9.2% | -6.1% | i | 7.3%
c1ccc(COc2ccc(Nc3ncnc4nc[nH]c34)cc2)cc1 | 3.6% | -29.9% | 7.08µM* | 14.6%
COc1cc(C2Nc3ccccc3-c3nnc(SCc4ccc(Cl)cc4)nc3O2)ccc1OCC(=O)O (configuration not stated) | x | 8.6% | -0.5% | 12.7%
COCc1c(C(=O)N2CCN(c3ccccc3O)CC2)cnn1-c1nccc(-c2cccs2)n1 | x | -14.5% | -14.2% | -17.4%
CCOC(=O)/C(=C\c1ccc(OC(F)F)cc1)C1=Nn2c(nnc2-c2ccc(Cl)cc2)SC1 | -7.5% | 12.6µM* | u | 12.6µM*
CC1=CC(=O)[C@@H]2C[C@H]1C2(C)C | 5.8% | x | x | x
O=C(O)c1ccccc1C(=O)Nc1ccc(Oc2cccc(C(F)(F)F)c2)nc1 | -6.2% | -14.6% | -0.2% | 3.16µM*
CCn1c2ccccc2c2cc(NC(=O)COC(=O)c3cc(S(N)(=O)=O)c(Cl)cc3Cl)ccc21 | -0.5% | u | 11.2µM* | -20.8%
COc1ccc2cc3cc(C(=O)NCc4ccc5c(c4)OCO5)oc3nc2c1 | -3.9% | -12.3% | -20.6% | 2.0%
SMILES | FBPA Giardia inh | VACV Venus inh | Vaccinia mCherry | FMDV inh
CCc1ccc2[nH]c(=O)c(CN(Cc3ccccc3OC)Cc3nnnn3Cc3ccco3)cc2c1 | -2.5% | 28.2µM* | x | u
OCCN1CCN(CCCN2c3ccccc3Sc3ccc(C(F)(F)F)cc32)CC1 | 12.5% | u | -14.9% | u
Cc1ccccc1OCC(O)Cn1c(=N)n(Cc2ccccc2)c2ccccc21 (configuration not stated) | -5.7% | 11.2µM* | 10µM* | u
O=C(CSc1nnc(-c2ccc(Br)cc2)o1)N1CCN(C(=O)c2ccco2)CC1 | -5.1% | 5.01µM* | 0.631µM* | u
Cn1c(=O)c2c(nc(NCc3cccnc3)n2Cc2cccc(C(F)(F)F)c2)n(C)c1=O | 3.0% | u | x | u
Cc1ccc2c(c1)CCC2=O | x | -13.8% | i | x
O=C(O)CN1C(=O)/C(=C/c2ccc(SCc3ccccc3)o2)SC1=S | 19.9µM* | x | x | -19.5%
CC(=NNC(=S)N1CC2CCC(CC2)C1)c1ccncn1 | x | 6.31µM* | 1.58µM* | 0.0%
C/C(=N\N1CCN(C2c3ccccc3-c3ccccc32)CC1)c1ccncc1 | x | -10.7% | x | 12.6µM*
CC(C)C(=O)NC(c1ccccc1)c1cc([N+](=O)[O-])c2cccnc2c1O (configuration not stated) | u | u | u | 0.0%
CC(C)(C)C1=CC=C(C(C)(C)C)C(=O)C1=O | 7.92µM* | x | x | x
CC(=O)c1sc(N/N=C\c2ccccc2O)nc1C | -2.9% | -26.1% | 5.01µM* | 13.1%
CCCCN=C[C@]12CCC(O)CC1(O)CCC1[C@@H]2CC[C@]2(C)[C@H](C3C=CC(=O)O3)CCC12O (some centres not stated) | -3.9% | 0.316µM* | 0.316µM* | -24.4%
C=C1CCC[C@]2(C)C[C@H]3OC(=O)C(CN(C)CC(OC)OC)[C@H]3CC12 (some centres not stated) | -10.1% | u | 0.891µM* | -9.5%
COc1ccc(O)c(/C=N/NC(=O)c2ccc(CSc3nc(C)cc(C)n3)cc2)c1 | -17.0% | u | 8.91µM* | u
Cc1ccc(S/C(=N/S(=O)(=O)c2ccc(Cl)cc2)c2ccccc2)cc1 | x | -18.4% | 0.1% | x
COc1cc(N(C)C)cc(CN(C)CCc2ccc([N+](=O)[O-])cc2)c1O | 7.92µM* | x | x | x
Cc1nc2sc(-c3ccccc3)cc2c(=O)n1N | 2.4% | x | x | 39.8µM*
COc1ccc(S(=O)(=O)N(C)C[C@H]2Oc3c(NC(=O)Nc4ccc(C(F)(F)F)cc4)cccc3C(=O)N([C@H](C)CO)C[C@@H]2C)cc1 | x | 10µM* | u | u
CC1CCC(C(C)C)C(OC(=O)Cn2c(-c3ccc(Br)cc3)[n+](C)c3ccccc32)C1 (configuration not stated) | 5.3% | 12.6µM* | 11.2µM* | u
Cc1ccc(Nc2cc(C)nc3nc(C)nn23)c(C)c1 | 5.5% | x | x | 0.708µM*
CNc1c(Cl)cc(C=O)cc1Cl | x | -9.0% | 24.5% | x
COc1ccc(CC(=O)Nc2cccc(-c3ccc4nnc(C)n4n3)c2)cc1OC | -3.9% | 5.4% | i | 20µM*
Cc1ccccc1OCc1n(CC(=O)OC2CC(C)CCC2C(C)C)c2ccccc2[n+]1C (configuration not stated) | -4.0% | 11.2µM* | u | u
COc1ccccc1NC(=O)Nc1ccc(Cc2ccncc2)cc1 | -9.0% | -8.1% | -16.3% | 6.2%
SMILES | FBPA Giardia inh | VACV Venus inh | Vaccinia mCherry | FMDV inh
COc1cccc(CNC(=O)c2c(OC)cc(=O)n3c2CCN(C(=O)C2CC24CCCC4)CC3)c1 (configuration not stated) | x | 3.7% | -10.0% | -11.0%
Cc1cc(C)n2nc(-c3ccc(Cl)cc3)nc2n1 | x | -7.4% | -19.1% | 54.0%
CCc1ccccc1NC(=O)CNC(=O)c1n[nH]c(=O)c2ccccc12 | x | x | x | 25.1µM*
CCc1ccc(NC(=O)C2CCN(S(=O)(=O)c3ccc4c(c3)CC(C)N4C(C)=O)CC2)cc1 (configuration not stated) | -8.2% | u | -10.9% | 15.8µM*
O=C1NC(=O)C(=Cc2ccc(-c3ccccc3[N+](=O)[O-])o2)C(=O)N1 | -23.3% | -16.6% | i | 35.5µM*
Cc1ccccc1C(=O)NC(C)c1nnc2n1CCN(Cc1ccc(F)cc1)CC2 (configuration not stated) | x | 1.5% | -2.0% | -0.5%
COCCn1c(=O)c(C)nc2cnc(N3CCN(C)CC3)nc21 | 6.0% | x | x | -21.1%

Assay outcomes from PubChem.
